Rab9 prom act: activates the Rab9 promoter. Huh7 Rab9 promoter-luciferase reporter, luminescence, 24 h. Potency, µM (top dose mostly 9.22 µM), actives largely listed as activators. 2.8% of 320,000 active; further: nearly all actives have a fitted effect of over 60% in size
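Rab9 promoter-driven luciferase in stably transfected Huh7 cells; 1500 cells/well rested 2 h, exposed to compound in DMSO for 24 h at 37 °C, 5% CO2. Luminescence read 10 min after adding luciferase reagent at ambient temperature.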
ELG1 genotoxic: inducers of genotoxicity in HEK293T ELG1-luciferase cells; HEK293T ELG1-luciferase reporter, luminescence, 16 h; Potency, µM (top dose mostly 46 µM), most hits filed as activators; 1.3% of 330,000 active; further: nearly all actives have a fitted effect of over 60% in size
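DMSO vehicle served as control against compound-treated ELG1-luciferase HEK293T cells; exposure lasted 16 hr at 37 °C and 5% CO2, followed by ONE-Glo luminescence detection after 30 min.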
ELG1 repair inh: inhibitors of ELG1-dependent DNA repair in HEK293T cells; HEK293T ELG1-luciferase reporter, luminescence, 16 h; DNA damage induced by 5-fluorouridine; Potency, µM (series often up to 46.1 µM), most hits filed as inhibitors; 2.3% of 330,000 active; AID 504467; further: nearly all actives have a fitted effect of over 55% in size
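Quantitative HTS, concentration-response format. 2,000 cells/well co-treated with 5-fluorouridine and compound, 16 hr in 5% CO2 at 37 °C; ONE-Glo luminescence read after 30 min.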
SMN2 splice enh: enhancers of SMN2 splice variant expression. 2.8% of 210,000 active. AID 1458. HEK293 SMN2-luciferase splicing reporter, luminescence, 30-36 h. Potency, µM (titrated, usually from 46.1 µM), hits mostly activators; further: nearly all actives have a fitted effect of over 55% in size
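HEK293 cells carry an SMN2 minigene-luciferase reporter in which exon 7 inclusion puts luciferase in frame. Cells were seeded at 2000 cells/well, attached for 10-12 hours, then exposed to compounds for 30-36 hours at 37C before ONE-Glo luminescence.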
FLuc modulator: firefly luciferase modulation, counter-screen for miR-21 project; 6.9% of 360,000 active; Potency, µM (highest dose often 57.5 µM), actives largely listed as inhibitors; AID 588342; purified FLuc, Km substrates, luminescence inhibition; further: nearly all actives have a fitted effect of over 55% in size
Target sequence (P08659 whole entry, looked up): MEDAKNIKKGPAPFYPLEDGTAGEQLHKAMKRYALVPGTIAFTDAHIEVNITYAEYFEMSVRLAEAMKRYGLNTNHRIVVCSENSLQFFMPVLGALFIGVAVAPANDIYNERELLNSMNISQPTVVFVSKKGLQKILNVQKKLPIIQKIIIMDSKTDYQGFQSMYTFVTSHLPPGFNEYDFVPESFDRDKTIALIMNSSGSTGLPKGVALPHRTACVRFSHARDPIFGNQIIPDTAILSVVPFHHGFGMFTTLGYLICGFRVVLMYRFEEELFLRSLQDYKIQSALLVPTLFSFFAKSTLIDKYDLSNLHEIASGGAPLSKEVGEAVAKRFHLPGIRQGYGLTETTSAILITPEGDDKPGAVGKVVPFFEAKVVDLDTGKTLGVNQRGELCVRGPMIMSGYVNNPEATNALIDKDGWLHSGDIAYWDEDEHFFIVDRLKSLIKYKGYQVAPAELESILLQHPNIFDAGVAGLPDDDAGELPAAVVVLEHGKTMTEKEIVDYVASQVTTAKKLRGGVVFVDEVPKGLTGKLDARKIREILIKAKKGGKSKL
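Purified P. pyralis luciferase, 10 nM final, with Km-level 10 uM D-luciferin and 10 uM ATP in 50 mM Tris acetate pH 7.5, 10 mM Mg acetate, 0.01% Tween-20, 0.05% BSA; 6-point qHTS titration about 60 µM downward; luminescence read.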
NPC1 promoter act: activators of NPC1 promoter | 2.4% of 320,000 active | Huh7 NPC1 promoter luciferase reporter, 24 h | Potency, µM (top dose mostly 9.22 µM), actives largely listed as activators | AID 485313; further: nearly all actives have a fitted effect of over 60% in size
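NPC1 promoter–luciferase Huh7 cells; 24 h compound; luminescence.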
A number is an active result; - = inactive; ? = inconclusive; . = no result shown; [ ] = remark or other dose. Compounds with a hit are over-represented: about 9.2% of the library has one in this group of screens. The call rests on the fitted dose curve; in most records, active means well fitted curve in the direction sought with a large enough effect; inconclusive means small, poorly fitted or top-dose-only effect, or another doubt; inactive means no such curve, though single readings can be large; an effect the other way counts as inactive or inconclusive.

SMILES	Rab9 prom act	ELG1 genotoxic	ELG1 repair inh	SMN2 splice enh	FLuc modulator	NPC1 promoter act
Cc1c(Cl)cccc1NC(=O)Cn1nnc(-c2nc(-c3ccccc3)no2)c1N	.	.	.	.	-	.
Cc1ccc(O)c(NC2=C(Cl)C(=O)N(Cc3ccccc3)C2=O)c1	-	-	-	-	21µM	-
COC(=O)c1cc(C(=O)c2cc(F)ccc2O)cn2c(=O)c3c(C)c(C)sc3nc12	-	-	?	.	?	-
COc1ccc2[nH]c(-c3cccc(F)c3)cc(=O)c2c1	-	13µM	?	11µM	15µM	-
Cc1cc(O)c(C(c2cccc(Cl)c2)N2CCN(c3ccccc3)CC2)c(=O)n1Cc1ccco1 (stereo unspecified)	.	.	.	.	-	.
C=CCCC	.	.	.	-	.	.
CCCOc1ccccc1C1NC(=O)NC(C)=C1C(=O)OCCOC (stereo unspecified)	-	-	-	?	-	-
CC(C)Oc1ccc(C(=O)NCC(=O)OCC(=O)N(C)Cc2cccs2)cc1	-	-	-	-	15µM	-
COc1ccc(-c2cc(C)nc3c(-c4ccc(OC)c(OC)c4)c(C)nn23)cc1	.	.	.	-	-	.
CCC(=O)c1ccc(CCCCCC(=O)O)s1	-	-	?	.	9.5µM	-
CCN(C(=O)COc1cc(=O)n(CC)c2ccccc12)c1cc(Cl)ccc1OC	-	-	20.6µM	-	-	-
CCOc1ccc2nc(N3CCC(C(=O)N4CCN(c5ccccn5)CC4)CC3)sc2c1	-	7.3µM	12µM	-	11µM	-
Cc1cc(NC(=O)c2cc(C(C)C)on2)no1	?	?	?	?	15.1µM	?
COc1ccc(-n2ccnc(NCc3ccc(Cl)cc3)c2=O)cc1	.	.	.	.	-	.
Cc1ccc(-c2cc(C(=O)N3CCN(S(=O)(=O)c4ccc(Br)cc4)CC3)[nH]n2)cc1C	.	.	.	.	-	.
COc1ccc(OC)c(CCNC(=O)CN2C(=O)COc3ccc(S(=O)(=O)N4CCC(C)CC4)cc32)c1	.	.	.	?	-	.
Cc1nc2c(C)cccc2cc1C(=O)N/N=C/c1cccnc1	-	-	-	-	?	-
COCCN1C(=O)N[C@@H](c2ccccc2)[C@H](C(=O)OC)[C@H]1C	.	.	.	-[9.22 µM]	.	.
COc1ccc(Nc2nc(CC(C)=O)ns2)cc1	3.2µM	?	?	14µM	?	?
O=C(CNC(=O)c1ccccc1Cl)OCc1cc(=O)n2ccsc2n1	.	.	.	.	-	.
O=C(Nc1ccc(O)cc1)c1ccc2c(c1)C(=O)N(Cc1ccccc1)C2=O	-	-	-	.	-	-
O=C(COc1cccc2c1CCN(Cc1ccc(Br)cc1)C2=O)N1CCOCC1	-	-	7.3µM	-	-	-
COc1ccc(-c2cc(C(=O)OC(C)C(=O)Nc3c(C)n(C)n(-c4ccccc4)c3=O)c3ccccc3n2)cc1 (stereo unspecified)	-	-	15µM	-	13µM	-
Cc1ccc(-c2nn3c(C)nnc3c3ccccc23)cc1S(=O)(=O)NCc1ccco1	-	?	?	13µM	-	-
Cc1oc(C(=O)Nc2ccc(O)cc2)cc1COc1ccccc1	-	?	-	?	?	-
SMILES	Rab9 prom act	ELG1 genotoxic	ELG1 repair inh	SMN2 splice enh	FLuc modulator	NPC1 promoter act
Cc1ccc2[nH]c(O)c(N=Nc3ccccc3C)c2c1	-	-	-	.	?	?
COc1ccc(OC)c(C(=O)N2CCC(C(=O)c3ccc(F)cc3)CC2)c1	-	-	?	-	-	-
O=C(O)/C=C/c1ccc(/C=C/C(=O)O)cc1	.	.	.	-	.	.
CCC(=O)Nc1ccc(C(=O)CSc2nc(N)cc(N)n2)cc1	-	-	-	.	-	-
COc1ccccc1C(=O)CC(=O)C(=O)Nc1cccc([N+](=O)[O-])c1C	-	-	18µM	.	-	-
CCOC(=O)C1(Cc2ccccc2)CCCN(Cc2cnn(CC)c2)C1 (stereo unspecified)	-	-	-	.	-	-
O=S(=O)(Nc1cccc(-c2ccc(N3CCOCC3)nn2)c1)c1ccccc1C(F)(F)F	.	.	.	.	7.57µM	.
O=C(CSc1nnc(-c2cccs2)o1)Oc1ccc(Cl)cc1	.	.	.	.	-	.
Cc1ccc(C(=O)NCc2ccc(N(C)C)cc2)cc1NC(=O)c1nsc2ccccc12	.	.	.	.	-	.
CCOC(=O)N1CCN(c2cc(=O)n(-c3ccc(C)cc3)c(=O)[nH]2)CC1	-	-	-	-	-	-
Oc1ccc(/C=N/N=C/c2ccc(O)cc2)cc1	-	-	-	-	7.6µM	-
CCOC(=O)c1c(OCC)[nH]c2c1cc(O)c1ccccc12	-	-	20.6µM	-	?	-
COc1ccc(-c2[nH]c(-c3ccc(Cl)cc3)nc2SCC(=O)NCC2CCCO2)cc1 (stereo unspecified)	.	.	.	-	-	.
CCn1c(CNC(=O)c2ccccc2F)nnc1SCC(=O)Nc1nncs1	-	-	-	.	-	-
CC(C)=NN/C(N)=N/C(=S)Nc1ccc(C)cc1	-	?	?	-	4.8µM	-
Cc1cccc(/C(N)=N/OC(=O)CCc2ccccc2)c1	?	-	?	.	21µM	-
CCOC(=O)N1CCN(C(=O)CN(C2CCCCC2)S(=O)(=O)c2c(C)cc(C)cc2C)CC1	-	-	-	-	-	-
COc1cc(NC(=O)CN2CCN(S(=O)(=O)/C=C/c3ccccc3)CC2)cc(OC)c1OC	-	-	?	.	-	-
Cc1ccc(-c2noc(-c3nnn(CC(=O)Nc4cc(Cl)ccc4C)c3N)n2)cc1	.	.	.	.	-	.
Cc1cc(C)c(NC(=O)CSc2ccc(-c3sc(-c4ccccc4)nc3C)nn2)c(C)c1	.	.	.	.	-	.
Cc1cc(C)c(O)c(-c2cc(C(=O)Nc3cccnc3)[nH]n2)c1	-	-	21µM	.	19µM	-
Cc1nc2ccc(-c3nc4cc(N)ccc4o3)cc2[nH]1	0.4µM	?	?	2.8µM	1.9µM	0.4µM
CNc1ccc2nnc(C(F)(F)C(F)(F)C(F)(F)F)n2n1	-	-	-	.	-	-
COc1ccc([N+](=O)[O-])cc1N(CC(=O)N1CCOCC1)S(C)(=O)=O	-[1.84 µM]	-	-	-	-	-
COCCN(C(=O)CNC(=O)c1ccco1)C(C(=O)NC1CCCC1)c1cccc(OC)c1 (stereo unspecified)	-	-	-	.	-	-
SMILES	Rab9 prom act	ELG1 genotoxic	ELG1 repair inh	SMN2 splice enh	FLuc modulator	NPC1 promoter act
COc1cc(C=O)ccc1OCc1ccncc1	-	-	-	.	?	-
O=[N+]([O-])c1cc(/C=N/Nc2nc(N3CCCCC3)nc(N3CCCCC3)n2)ccc1O	-	-	-	?	15µM	-
COCC(=O)N(C)c1nnc(-c2ccccn2)s1	-	20.6µM	?	20µM	?	-
Cc1cc(NCc2ccccn2)n2c(nc3ccccc32)c1C#N	-	-	-	-	-	-
Cc1cc2nnc(SCC(=O)Nc3cc(S(=O)(=O)N4CCOCC4)ccc3Cl)n2c2ccccc12	-	-	18µM	-	-	-
Cc1ccc(C(=O)Nc2ccc3c(c2)OCCO3)cc1	0.32µM	0.58µM	?	.	0.43µM	0.28µM

Screening results (PubChem)
